# Only some compounds are listed: those with a hit (about 1.8% of all), similar ones and a draw of the others.
# Fam108B inh: blocks mouse Fam108B hydrolase in RBBP9 counter-screen; recombinant Fam108B, FP-Rh probe fluorescence polarization; hit rate 0.33% among 300,000; AID 1947; inhibition, % at 9.51 µM;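 active = inhibition above the screen mean inhibition plus 3 SD, computed separately per campaign, cut at about 18% in these data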;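 also: inhibitors lower polarization as less probe binds the enzyme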
# LYPLA1 counter: counter-screen for PME1 inhibitors: inhibitors of human LYPLA1 | O75608 | recombinant LYPLA1, FP-Rh probe fluorescence polarization | inhibition, % at 5.9 µM | hit rate 0.16% among 320,000;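 active = inhibition above the mean of all tested compounds plus 3 SD, set per campaign, cut at about 14% in these data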;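 also: inhibitors block serine hydrolase probe labeling of LYPLA1 so polarization falls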
# Target sequence (O75608 whole entry, looked up): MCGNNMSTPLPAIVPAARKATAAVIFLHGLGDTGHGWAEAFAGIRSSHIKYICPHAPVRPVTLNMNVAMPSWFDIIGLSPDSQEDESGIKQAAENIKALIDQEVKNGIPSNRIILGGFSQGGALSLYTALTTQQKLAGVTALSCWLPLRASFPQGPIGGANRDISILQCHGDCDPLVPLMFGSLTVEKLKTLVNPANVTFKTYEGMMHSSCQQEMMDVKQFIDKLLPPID
# PAD4 inh: inhibitors of human PAD4. recombinant PAD4, RCA probe fluorescence polarization. Q9UM07. inhibition, % at 6.36 µM. hit rate 0.41% among 330,000;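 active = percent inhibition above a cutoff equal to the mean of all tested compounds plus 3 SD, cut at about 15% in these data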
# PME-1 primary: PME-1 (human) inhibition | hit rate 0.53% among 320,000 | Q9Y570 | inhibition, % at 5.9 µM | recombinant PME-1, FP-Rh probe fluorescence polarization;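 active = inhibition above the campaign mean of all compounds plus 3 SD, cut at about 26% in these data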;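 also: competitive labeling of PME-1 active site by serine hydrolase directed probe; inhibitors block probe labeling so polarization falls and inhibition rises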
# LYPLA2 counter: counter-screen for PME1 inhibitors: inhibitors of human LYPLA2. AID 2177. recombinant LYPLA2, FP-Rh probe fluorescence polarization. inhibition, % at 5.9 µM. hit rate 0.38% among 320,000;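 active = inhibition above the screen-wide mean plus 3 SD, limit set per campaign, cut at about 26% in these data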
# GSTO1 counter: counter-screen for RBBP9 inhibitors: inhibitors of human GSTO1. recombinant GSTO1, activity-based probe fluorescence polarization. inhibition, % at 5.96 µM. hit rate 1.1% among 300,000;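 active = inhibition above the campaign mean inhibition plus 3 SD, cut at about 35% in these data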
# Target sequence (P78417 whole entry, looked up): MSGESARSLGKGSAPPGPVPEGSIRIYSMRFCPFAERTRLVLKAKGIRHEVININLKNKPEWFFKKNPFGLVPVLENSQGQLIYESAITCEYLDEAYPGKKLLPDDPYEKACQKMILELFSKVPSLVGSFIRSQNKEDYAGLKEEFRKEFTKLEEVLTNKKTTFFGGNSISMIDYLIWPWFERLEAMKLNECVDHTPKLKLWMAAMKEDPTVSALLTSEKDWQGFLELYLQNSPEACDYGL
# A number is an active result; i = inactive; nt = not tested or not shown; ! = repeats disagree.
SMILES,Fam108B inh,LYPLA1 counter,PAD4 inh,PME-1 primary,LYPLA2 counter,GSTO1 counter
CCOc1ncccc1C(=O)N1CCN(C(=O)c2ccccc2)CC1,i,i,i,i,i,i
Cc1ccc(C(=O)NCC(=O)OCN2C(=O)c3ccccc3C2=O)cc1C,nt,i,i,i,i,nt
CCCCN(CCCC)CCNC(=O)c1cn(CC)c2ccc(S(=O)(=O)N3CCc4ccccc4C3)cc2c1=O,i,i,i,58.7,i,i
COC(=O)C1C(O)C(C)C(O)C(C)(O)/C=C\C=C(/C)C(=O)Nc2c(C)c(OC(C)=O)c3c(c2O)C(=O)C(C)=C2OCOC(=C23)/C(C)=C/C(C)(O)C(O)C(C)C1O (stereo not given),i,i,i,i,i,58.7
O=C(Cc1cc(=O)[nH][nH]1)N/N=C/C=C/c1ccccc1,i,i,i,i,i,35.7!
C#CCOCCOCCOCCNc1nc(N2CCN(C(=O)CCCCCCCCCCNC(=O)[C@H]([C@@H](C)CC)n3cc(CCCCCN)nn3)CC2)nc(N2CCN(C(=O)CCCCCCCCCCNC(=O)[C@@H]([C@H](C)CC)n3cc(CCCCCN)nn3)CC2)n1,i,i,i,i,57,i
Cc1cc(-c2ccc(N=Nc3c(S(=O)(=O)O)cc4cc(S(=O)(=O)O)cc(N)c4c3O)c(C)c2)ccc1N=Nc1c(S(=O)(=O)O)cc2cc(S(=O)(=O)O)cc(N)c2c1O,36,i,i,i,i,i
Cc1ccc(NC(=O)CSc2nc3ncc(Br)cc3[nH]2)cc1C,i,i,i,i,i,35.7
CC1CCN(C(=O)c2[nH]cnc2C(=O)NCc2ccc(CNC(=O)OC(C)(C)C)cc2)CC1,nt,i,i,i,i,nt
Cn1c(=O)[nH]c(=O)c2c1nc(N/N=C/C(Br)=C/c1ccccc1)n2CCO,i,i,i,i,i,35
CCO[C@@H]1OC(C(=O)N2CCN(Cc3ccccc3)CC2)=C[C@H](c2cn(C(C)=O)c3ccccc23)[C@H]1CCCO,i,i,i,71,i,i
CC(=O)c1cccc(NC(=O)c2ccccc2N(Cc2ccccc2)S(C)(=O)=O)c1,i,i,i,i,i,i
CCOC(=O)Nc1ccc2c(COC(=O)CNS(=O)(=O)c3cccc(Br)c3)cc(=O)oc2c1,i,i,i,i,i,i
Cc1ccc(CNC(=O)C(=O)NCC2CCCN2S(=O)(=O)c2cccs2)cc1 (stereo not given),i,i,i,i,i,i
O=C1CCCC2=C1C(c1ccc(O)c(O)c1)c1c(ccc3ncccc13)N2 (stereo not given),i,i,i,i,i,75.3
CCOC(=O)c1ccc(N2C(=O)C3C(C2=O)C(C(=O)c2ccc(Cl)cc2)N2CCCC32)cc1 (stereo not given),i,i,i,i,i,i
CSc1cccc(NC(=O)N2CCN(C)CC2)c1,i,i,i,i,i,i
O=C(COC(=O)c1cccc2c1C(=O)c1ccccc1C2=O)NC1CCCCC1,i,i,i,41,i,i
O=C(CCCc1c[nH]c2ccccc12)NCCc1c[nH]c2ccccc12,i,i,i,i,i,i
COc1cc(CNc2ccc(N3CCCC3)cc2)ccc1OCc1ccccc1,i,i,i,i,i,53
COc1ccccc1NC(=O)C1CCCN(S(=O)(=O)c2c(C)noc2C)C1 (stereo not given),i,i,i,i,i,i
CCN(CC)C(=S)Sc1c(-c2ccccc2)c2cc(Cl)ccc2[nH]c1=O,i,i,i,35,i,i
COCC(C)n1c(C)cc(C(=O)CN2C(=O)NC(Cc3c[nH]c4ccccc34)C2=O)c1C (stereo not given),i,i,i,i,i,i
Cc1ccc(CNC(=O)c2ccccc2NC(=O)CSc2nnnn2C)cc1,i,i,i,i,i,37.0
N#CCCN(C(=O)CCl)c1cccc(Cl)c1,i,i,i,i,i,86.8
SMILES,Fam108B inh,LYPLA1 counter,PAD4 inh,PME-1 primary,LYPLA2 counter,GSTO1 counter
CCCCCNC(=O)N[C@H](C(=O)O)C(C)C,i,i,i,i,i,i
CC(C)CC(NC(=O)OC(C)(C)C)C(=O)O (stereo not given),i,i,i,i,i,i
O=C(NCCSc1ccc(Br)cc1)c1ccc2nc[nH]c2c1,i,i,i,i,i,i
CCOC(=O)c1ccc(Nc2nc(N)c3cc(OC)c(OC)cc3n2)cc1,i,i,i,27,i,i
COc1cccc(N2CCN(c3ncnc4c3[nH]c3ccc(F)cc34)CC2C)c1 (stereo not given),i,i,i,28,i,i
CC1Cc2cc(/C(O)=C3/C(=O)C(=O)N(CCCn4ccnc4)C3c3cccc([N+](=O)[O-])c3)ccc2O1 (stereo not given),i,i,i,i,i,i
Nc1nc(CCl)nc(N(c2ccccc2)c2ccccc2)n1,i,i,i,i,i,78
Cc1ccc(N(CC2CO2)S(=O)(=O)c2ccc(C)cc2)cc1 (stereo not given),i,i,i,i,i,73.9
CC(=O)c1ccc(N2CCN(C(=S)Nc3ccc(Oc4ccccc4)cc3)CC2)cc1,i,i,i,i,32,i
Cc1cc2ncn(/N=C/c3ccc([N+](=O)[O-])s3)c2cc1C,i,i,i,i,i,i
CCOC(=O)N1CC=C2C(C#N)=C(N)C(C#N)(C#N)[C@H](c3cccs3)C2C1 (stereo not given in full),i,i,i,31.5,i,i
COc1ccc2c(c1O)C(=O)c1ccccc1C2=O,i,i,i,i,i,i
Cn1cnnc1SCc1ccc(C(=O)NN)cc1,i,i,i,i,i,i
CN(Cc1nc2ccccc2c(=O)[nH]1)C(=O)c1ccccc1OCc1ccc(Cl)cc1,nt,i,i,i,i,nt
Cc1ccc(C(=O)NC2(O)C(=O)c3ccccc3C2=O)cc1C,i,i,i,i,i,74.6
O=c1c2ccccc2sc2ccc(C#CC3(O)CCCCC3)cc12,i,i,i,i,i,i
CCc1ccc(S(=O)(=O)Nc2ccc(O)c3c(=O)cc(-c4ccccc4Cl)oc23)cc1,i,i,i,i,i,i
Cc1c(C(=O)N2CCCC2)c(S(=O)(=O)Nc2cccc(Br)c2)c(C)n1C,i,i,i,i,i,i
C=CCN1C(=O)C(=O)N(CC(=O)NCC(=O)Nc2ccc(F)c(F)c2F)C1=O,nt,nt,i,nt,nt,nt
COc1cc(/C=C(\C#N)c2ccccn2)ccc1OCC(=O)Nc1ccc(Br)cc1,i,i,i,i,i,i
CC(=O)Nc1ccc(N(C(=O)Cn2nnc3ccccc32)C(C(=O)NC2CCCC2)c2ccc(O)c(O)c2)cc1 (stereo not given),i,i,i,i,i,43
CC1=NN(c2ccc(C(=O)O)cc2)C(=O)CC1,i,i,i,i,i,i
COc1ccc(C(=O)NCCC2=CCCCC2)cc1OC1CCN(C(C)C)CC1,i,i,i,i,i,i
COc1ccc(OC)c(/C=N/NC(=O)Cc2nc3ccccc3[nH]2)c1,i,i,i,i,i,i
CC(=O)Nc1ccccc1-c1nc2ccccc2nc1OCC(=O)c1ccc(Cl)cc1,i,i,i,i,i,i
SMILES,Fam108B inh,LYPLA1 counter,PAD4 inh,PME-1 primary,LYPLA2 counter,GSTO1 counter
COc1ccc(CCC(=O)Nc2ccc3c(c2)OCO3)cc1OC,i,i,i,i,i,35
O=C(COC(=O)c1ccc([N+](=O)[O-])s1)NCc1ccccc1,i,i,i,i,i,41.7
CC1CCCC(NC(=O)NC(=O)CCl)C1C (stereo not given),i,i,i,i,i,99.1
COc1ccc(OC)c(S(=O)(=O)NC2CC(=O)N(c3cccc(F)c3)C2)c1 (stereo not given),i,i,i,i,i,i
Cn1c(=O)c2c(nc(CN3CCN(C(c4ccccc4)c4ccccc4)CC3)n2CCCO)n(C)c1=O,i,i,i,29.9,i,i
CC(C)(C)c1ccc(OCc2ccc(C(=O)N/N=C/c3ccc(O)c(O)c3)cc2)cc1,27,i,i,i,i,i

# Source: PubChem BioAssay
